Test results: PubChem BioAssay
For some assays here: Results with a measured potency or affinity are listed apart. The source made the active and inactive calls. Unless noted, the rule behind the calls is not given here.

Columns and labels:
[1] = antimalarial activity against Dd2 strain (AID 2302;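 active = growth inhibition above 50% at the single 2 µM test dose, taken to imply half-maximal potency below 2 µM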;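 note: 0% = DMSO untreated growth and 100% = chloroquine plus artemisinin killed control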); settings: P. falciparum Dd2 in RBCs, LDH growth readout, 72 h; at 2 µM; active compounds read high
[2] = HepG2 cytotoxicity, primary screen, cytotoxicity control for P. falciparum antimalarial project, cell-based, ATP luminescence (AID 2303;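 active = inhibition above 50%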;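 note: 0% = DMSO wells and 100% = digitonin-killed cells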); settings: HepG2 viability, 24-48 h, at 10 µM, active compounds read high
[3] = target: L-lactate dehydrogenase (Plasmodium falciparum (isolate CDC / Honduras)) (UniProt Q27743); assay: PfLDH activity inhibition – cell lysate, 3D7 strain, counter-screen for P. falciparum growth inhibition project (AID 2304);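 note: 0% = vehicle and 100% = reference inhibitor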; settings: P. falciparum 3D7 crude extract, LDH APAD/NBT absorbance; at 2 µM; active compounds read high
Chain of L-lactate dehydrogenase (Plasmodium falciparum (isolate CDC / Honduras)) (Q27743 whole entry, looked up): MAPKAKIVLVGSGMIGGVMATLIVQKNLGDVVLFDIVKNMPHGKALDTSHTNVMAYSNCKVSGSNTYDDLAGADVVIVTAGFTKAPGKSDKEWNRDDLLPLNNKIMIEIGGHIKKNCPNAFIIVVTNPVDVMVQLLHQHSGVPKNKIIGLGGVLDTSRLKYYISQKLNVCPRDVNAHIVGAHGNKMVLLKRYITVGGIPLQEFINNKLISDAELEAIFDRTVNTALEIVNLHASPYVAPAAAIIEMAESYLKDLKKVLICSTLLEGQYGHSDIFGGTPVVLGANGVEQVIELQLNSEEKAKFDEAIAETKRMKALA

[4] = inhibition of 3D7 malaria parasite growth – strain 3D7 (AID 2306);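 note: 0% = DMSO wells and 100% = chloroquine plus artemisinin control wells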; settings: P. falciparum 3D7 erythrocytic growth, LDH absorbance, 72 h; at 2 µM; active compounds read high
[5] = target: Calcium-dependent protein kinase 1 (Plasmodium falciparum (isolate 3D7)) (UniProt P62344); assay: PfCDPK1 kinase inhibitors, biochemical, TCAMS library (AID 1159585; cut-off not given, nearly all actives have IC50 up to about 0.98 µM;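 note: inhibitors leave more ATP so luminescence rises with inhibition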); settings: recombinant PfCDPK1, Kinase-Glo ATP depletion luminescence
Chain of Calcium-dependent protein kinase 1 (Plasmodium falciparum (isolate 3D7)) (P62344 whole entry, looked up): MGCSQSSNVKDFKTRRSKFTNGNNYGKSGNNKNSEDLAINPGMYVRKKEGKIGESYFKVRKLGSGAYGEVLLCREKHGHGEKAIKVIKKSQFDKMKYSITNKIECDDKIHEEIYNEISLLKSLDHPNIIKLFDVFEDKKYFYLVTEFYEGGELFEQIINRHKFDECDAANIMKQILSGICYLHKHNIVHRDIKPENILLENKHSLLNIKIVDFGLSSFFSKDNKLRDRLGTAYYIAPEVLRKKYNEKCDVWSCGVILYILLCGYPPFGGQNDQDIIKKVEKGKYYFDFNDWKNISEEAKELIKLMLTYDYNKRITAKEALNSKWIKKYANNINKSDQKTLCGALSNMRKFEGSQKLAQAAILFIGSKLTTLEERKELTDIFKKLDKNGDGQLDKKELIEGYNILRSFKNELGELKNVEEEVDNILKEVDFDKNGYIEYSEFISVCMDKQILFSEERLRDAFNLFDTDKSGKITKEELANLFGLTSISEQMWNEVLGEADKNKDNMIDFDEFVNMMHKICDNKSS

[6] = target: Plasmodium falciparum protein kinase 6 (PK6, PF3D7_1337100) (UniProt Q8IDW1); assay: PfPK6 kinase inhibitors, biochemical, TCAMS library (AID 1159586); settings: recombinant PfPK6, Kinase-Glo ATP depletion luminescence
Chain of Plasmodium falciparum protein kinase 6 (PK6, PF3D7_1337100) (Q8IDW1 1-305): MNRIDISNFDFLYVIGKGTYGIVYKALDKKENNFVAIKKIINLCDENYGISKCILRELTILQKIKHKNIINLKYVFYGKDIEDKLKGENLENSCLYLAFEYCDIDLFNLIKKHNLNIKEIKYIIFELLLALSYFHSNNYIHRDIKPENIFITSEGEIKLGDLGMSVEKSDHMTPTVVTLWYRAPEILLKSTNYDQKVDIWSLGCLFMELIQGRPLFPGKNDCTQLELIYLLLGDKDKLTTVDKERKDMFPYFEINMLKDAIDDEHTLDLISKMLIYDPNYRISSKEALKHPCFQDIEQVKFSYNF

[7] = target: Protein kinase 7 (PK7), Plasmodium falciparum 3D7 (PF3D7_0213400) (UniProt Q7YTF7); assay: inhibition of Plasmodium PK7 catalytic activity – biochemical, TCAMS antimalarial set, Kinase-Glo luminescence (AID 1159587); settings: recombinant PfPK7, Kinase-Glo ATP depletion luminescence
Chain of Protein kinase 7 (PK7), Plasmodium falciparum 3D7 (PF3D7_0213400) (Q7YTF7 1-343): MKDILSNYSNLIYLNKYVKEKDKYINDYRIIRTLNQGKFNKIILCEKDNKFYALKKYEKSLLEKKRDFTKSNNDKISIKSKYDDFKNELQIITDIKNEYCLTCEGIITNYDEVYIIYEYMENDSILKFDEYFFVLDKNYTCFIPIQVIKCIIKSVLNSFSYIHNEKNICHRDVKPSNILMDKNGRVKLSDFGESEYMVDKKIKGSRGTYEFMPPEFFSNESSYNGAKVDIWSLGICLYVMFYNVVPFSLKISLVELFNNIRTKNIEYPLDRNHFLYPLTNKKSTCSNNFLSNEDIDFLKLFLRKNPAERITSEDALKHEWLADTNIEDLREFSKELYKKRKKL

[8] = target: Calcium-dependent protein kinase 4 (Plasmodium falciparum (isolate 3D7)) (UniProt Q8IBS5); assay: PfCDPK4 kinase inhibitors, biochemical, TCAMS library (AID 1159588; cut-off not given, nearly all actives have IC50 up to about 0.91 µM); settings: recombinant PfCDPK4, Kinase-Glo ATP depletion luminescence
Chain of Calcium-dependent protein kinase 4 (Plasmodium falciparum (isolate 3D7)) (Q8IBS5 whole entry, looked up): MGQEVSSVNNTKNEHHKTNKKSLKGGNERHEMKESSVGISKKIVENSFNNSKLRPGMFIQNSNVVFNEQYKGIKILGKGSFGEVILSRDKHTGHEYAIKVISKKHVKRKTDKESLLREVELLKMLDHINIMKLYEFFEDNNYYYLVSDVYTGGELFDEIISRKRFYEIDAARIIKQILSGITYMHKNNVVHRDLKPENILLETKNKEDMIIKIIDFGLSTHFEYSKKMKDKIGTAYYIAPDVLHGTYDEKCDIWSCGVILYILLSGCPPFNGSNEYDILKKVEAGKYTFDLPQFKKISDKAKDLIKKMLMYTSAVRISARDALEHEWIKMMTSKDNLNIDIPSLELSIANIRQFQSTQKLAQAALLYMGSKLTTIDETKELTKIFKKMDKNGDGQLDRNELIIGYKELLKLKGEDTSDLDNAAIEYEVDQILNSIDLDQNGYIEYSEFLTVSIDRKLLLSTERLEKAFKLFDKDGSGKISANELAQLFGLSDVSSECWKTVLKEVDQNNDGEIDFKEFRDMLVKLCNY

Cc1ccc(F)cc1S(=O)(=O)NCC(C)c1ccc(NC(=O)Nc2cccc(F)c2)cc1 (stereo not given)
inactive: growth inhibition [1] 5% | inhibition [2] 20% | inhibition [3] 2% | outcome [5] | outcome [6] | outcome [7] | outcome [8]
active: growth inhibition [4] 95%

O=C(NC1CC1)c1cnc(N2CCC(Cc3ccccc3)CC2)c(Cl)c1
inactive: inhibition [2] 10% | inhibition [3] -2% | outcome [5] | outcome [6] | outcome [7] | outcome [8]
active: growth inhibition [1] 96% | growth inhibition [4] 96%

CCCc1cc(C(=O)N[C@@H](Cc2ccccc2)[C@H](O)CNC(C)(C)c2cccc(OC)c2)c(F)c(N2CCCC2=O)c1
active: growth inhibition [1] 98% | growth inhibition [4] 98%
inactive: inhibition [2] 7% | inhibition [3] 0% | outcome [5] | outcome [6] | outcome [7] | outcome [8]

Cc1cc(NCC(c2ccccc2)c2ccccc2)nc(NCc2ccc(C(F)(F)F)cc2)n1
active: growth inhibition [1] 79% | growth inhibition [4] 102%
inactive: inhibition [2] 29% | inhibition [3] 2% | outcome [5] | outcome [6] | outcome [7] | outcome [8]

CCn1cc(-c2nc(-c3cc(OC)cc(OC)c3)no2)c(=O)c2ccccc21
active: growth inhibition [1] 77% | growth inhibition [4] 89%
inactive: inhibition [2] -7% | inhibition [3] 0% | outcome [5] | outcome [6] | outcome [7] | outcome [8]

c1ccc(COc2ccc(COc3ccc(Cn4ccnc4)cc3)cc2)cc1
active: growth inhibition [4] 86%
inactive: growth inhibition [1] 45% | inhibition [2] 9% | inhibition [3] 0% | outcome [5] | outcome [6] | outcome [7] | outcome [8]

COc1cc(CNc2ncc(-c3ccsc3)c(-c3nccs3)n2)cc(OC)c1
active: growth inhibition [1] 82% | growth inhibition [4] 86%
inactive: inhibition [2] 3% | inhibition [3] -3% | outcome [5] | outcome [6] | outcome [7] | outcome [8]

Cc1cccc2[nH]c(-c3ccc(-c4cccc(CNC5CCN(C)CC5)c4)s3)nc12
active: growth inhibition [1] 73% | growth inhibition [4] 98%
inactive: inhibition [2] 21% | inhibition [3] 2% | outcome [5] | outcome [6] | outcome [7] | outcome [8]

O=C(c1ccc(O)c(-c2cc(Cl)cc(Cl)c2)c1)N1CCCC1
active: growth inhibition [1] 57% | growth inhibition [4] 90%
inactive: inhibition [2] 3% | inhibition [3] -6% | outcome [5] | outcome [6] | outcome [7] | outcome [8]

N#Cc1cccc(C(=O)Nc2ccc(-c3cccc(CN4CCCC4)c3)cc2)c1
inactive: inhibition [2] 15% | inhibition [3] 2% | outcome [5] | outcome [6] | outcome [7] | outcome [8]
active: growth inhibition [1] 79% | growth inhibition [4] 101%

O=C(Nc1cccc(-c2cccc(-c3nc4ccc(C(F)(F)F)cc4[nH]3)c2)c1)c1cnc[nH]1
active: growth inhibition [1] 100% | growth inhibition [4] 101%
inactive: inhibition [2] 14% | inhibition [3] 2% | outcome [5] | outcome [6] | outcome [7] | outcome [8]

O=C(/C=C/c1ccc(Cl)cc1)NCCCCCN1CCN(C(=O)C=Cc2ccc(Cl)c(Cl)c2)CC1
inactive: growth inhibition [1] 0% | inhibition [2] 30% | inhibition [3] 5% | outcome [5] | outcome [6] | outcome [7] | outcome [8]
active: growth inhibition [4] 92%

O=C(/C=C/c1ccc(Cl)c(Cl)c1)NCCCCCN1CCC(NC(=O)Nc2cc(Cl)nc(Cl)c2)CC1
active: growth inhibition [4] 102%
inactive: growth inhibition [1] 2% | inhibition [2] 4% | inhibition [3] -8% | outcome [5] | outcome [6] | outcome [7] | outcome [8]

COc1cc2c(c(Cl)c1OC)CCN(Cc1ccccc1)CC2c1ccc(C(N)=O)cc1 (stereo not given)
active: growth inhibition [1] 60% | growth inhibition [4] 97%
inactive: inhibition [2] 7% | inhibition [3] -5% | outcome [5] | outcome [6] | outcome [7] | outcome [8]

Cc1cc(NCCC(=O)NCCOc2ccccc2)nc(NCCc2ccc(F)cc2)n1
inactive: growth inhibition [1] 4% | inhibition [2] 14% | inhibition [3] 2% | outcome [5] | outcome [6] | outcome [7] | outcome [8]
active: growth inhibition [4] 97%

c1ccc(CNCc2cccc(-c3ccc(-c4nc5ccccc5[nH]4)s3)c2)cc1
inactive: inhibition [2] 8% | inhibition [3] 3% | outcome [5] | outcome [6] | outcome [7] | outcome [8]
active: growth inhibition [1] 63% | growth inhibition [4] 95%

CCCCN(Cc1cc(Cl)c(OCC)c(OC)c1)c1ccc(C(O)(C(F)(F)F)C(F)(F)F)cc1
inactive: inhibition [2] 5% | inhibition [3] -6% | outcome [5] | outcome [6] | outcome [7] | outcome [8]
active: growth inhibition [1] 97% | growth inhibition [4] 92%

C/C=C/COc1ccc2ccccc2c1CNCCCCCCCCNCc1c(OC/C=C/C)ccc2ccccc12
active: growth inhibition [1] 86% | inhibition [2] 100% | growth inhibition [4] 87%
inactive: inhibition [3] 3% | outcome [5] | outcome [6] | outcome [7] | outcome [8]

CC(C)N(CC(=O)c1ccc(O)c(C(=O)O)c1)Cc1ccccc1
active: growth inhibition [4] 97%
inactive: growth inhibition [1] 26% | inhibition [2] -7% | inhibition [3] -7% | outcome [5] | outcome [6] | outcome [7] | outcome [8]

COc1ccc(NC(=O)/C=C/c2ccccc2Cl)cc1OCCN1CCC(N2CCCCC2)CC1
inactive: growth inhibition [1] 49% | inhibition [2] 3% | inhibition [3] 1% | outcome [5] | outcome [6] | outcome [7] | outcome [8]
active: growth inhibition [4] 101%

Cc1ccc2[nH]c3c(NCCCN(C)C)ncnc3c2c1
active: growth inhibition [4] 99%
inactive: growth inhibition [1] -2% | inhibition [2] 1% | inhibition [3] -4% | outcome [5] | outcome [6] | outcome [7] | outcome [8]

Cc1cc(NN=Cc2ccc(F)cc2)c2cc(C(F)(F)F)ccc2n1
active: growth inhibition [1] 99% | growth inhibition [4] 101%
inactive: inhibition [2] 2% | inhibition [3] -2% | outcome [5] | outcome [6] | outcome [7] | outcome [8]

O=C(Nc1ccc(Cn2nc(Cl)c(N3CCNCC3)cc2=O)cc1)Nc1ccc(-c2ccccc2)cc1
active: inhibition [2] 99% | growth inhibition [4] 97%
inactive: growth inhibition [1] 49% | inhibition [3] -3% | outcome [5] | outcome [6] | outcome [7] | outcome [8]

CC(C)(C)[C@@H](Nc1ccc(C#N)c2ccccc12)C(=O)NC1(Cc2ccc(O)c(Br)c2)CCCC1
inactive: growth inhibition [1] 16% | inhibition [2] 2% | inhibition [3] -2% | outcome [5] | outcome [6] | outcome [7] | outcome [8]
active: growth inhibition [4] 84%

Cc1cccc2[nH]c(-c3ccc(-c4ccc(NC(=O)Nc5cccc(C#N)c5)cc4)s3)nc12
active: growth inhibition [1] 100% | growth inhibition [4] 101%
inactive: inhibition [2] 33% | inhibition [3] -6% | outcome [5] | outcome [6] | outcome [7] | outcome [8]

Cn1c(NCc2cc(F)cc3c2OCOC3)nc2cc(Nc3ccnc(Nc4cccc(CS(C)(=O)=O)c4)n3)ccc21
inactive: inhibition [2] -14% | inhibition [3] -1% | outcome [5] | outcome [6] | outcome [7] | outcome [8]
active: growth inhibition [1] 100% | growth inhibition [4] 102%

COc1ccc(C(=O)CCC(=O)N(CCC2CCCN2C)Cc2ccc(-c3ccc(CNCCc4ccc(S(C)(=O)=O)cc4)cn3)cc2)cc1F (stereo not given)
active: growth inhibition [4] 93%
inactive: growth inhibition [1] 45% | inhibition [2] 13% | inhibition [3] -2% | outcome [5] | outcome [6] | outcome [7] | outcome [8]

COc1ccc(CC(=O)NC(CCN2CCC3(CCc4ccccc43)CC2)c2ccc(Cl)c(Cl)c2)cc1 (stereo not given)
active: growth inhibition [1] 75% | growth inhibition [4] 90%
inactive: inhibition [2] 28% | inhibition [3] -1% | outcome [5] | outcome [6] | outcome [7] | outcome [8]

CCCc1cc(=O)[nH]c(-n2nc(C)cc2NC(=O)C(CC)c2ccccc2)n1 (stereo not given)
inactive: inhibition [2] 41% | inhibition [3] -2% | outcome [5] | outcome [6] | outcome [7] | outcome [8]
active: growth inhibition [1] 63% | growth inhibition [4] 94%

O=C(Nc1cccc(OC2CCN(Cc3ccc(F)cc3)CC2)c1)c1ccc(C(F)(F)F)cc1
active: growth inhibition [4] 94%
inactive: growth inhibition [1] 6% | inhibition [2] 28% | inhibition [3] 3% | outcome [5] | outcome [6] | outcome [7] | outcome [8]

O=c1cc(NCCCNCc2cc(Cl)cc(Cl)c2OCc2ccc(Cl)cc2)[nH]c2ccccc12
active: growth inhibition [1] 53% | growth inhibition [4] 98%
inactive: inhibition [2] 6% | inhibition [3] 3% | outcome [5] | outcome [6] | outcome [7] | outcome [8]

CCCCCn1c(Sc2ccc(C#N)c([N+](=O)[O-])c2)nnc1-c1cccc(Cl)c1
inactive: inhibition [2] 4% | inhibition [3] -2% | outcome [5] | outcome [6] | outcome [7] | outcome [8]
active: growth inhibition [1] 75% | growth inhibition [4] 95%

CCn1c(-c2nonc2N)nc2c(-c3cccc(NC(=O)Nc4cccc(OC)c4)c3)ncc(OCCCN)c21
active: growth inhibition [1] 69% | growth inhibition [4] 92%
inactive: inhibition [2] 1% | inhibition [3] 4% | outcome [5] | outcome [6] | outcome [7] | outcome [8]

CC(C)(C)C(=O)Nc1ccc(N2CCN(C(c3ccccc3)c3ccccc3)CC2)c(Cl)c1
active: growth inhibition [1] 94% | growth inhibition [4] 92%
inactive: inhibition [2] -13% | inhibition [3] 0% | outcome [5] | outcome [6] | outcome [7] | outcome [8]

Cc1ccc(C)c(Cn2ccc3nc(Cl)nc(Cl)c32)c1
active: growth inhibition [1] 68% | growth inhibition [4] 95%
inactive: inhibition [2] -10% | inhibition [3] -2% | outcome [5] | outcome [6] | outcome [7] | outcome [8]

CCCC(C)Nc1nc(C)cc(N[C@@H](Cc2ccccc2)C(=O)NCc2cccc(F)c2)n1 (stereo not given in full)
inactive: inhibition [2] 9% | inhibition [3] -2% | outcome [5] | outcome [6] | outcome [7] | outcome [8]
active: growth inhibition [1] 75% | growth inhibition [4] 100%

CCCCCCCCNCc1c(O)ccc2ccccc12
active: growth inhibition [1] 94% | growth inhibition [4] 99%
inactive: inhibition [2] -11% | inhibition [3] 0% | outcome [5] | outcome [6] | outcome [7] | outcome [8]

CC(=O)Nc1cccc(C(=O)Nc2ccc(-c3ccc(-c4nc5c(C)cccc5[nH]4)s3)cc2)c1
active: inhibition [2] 94% | growth inhibition [4] 93%
inactive: growth inhibition [1] 20% | inhibition [3] 2% | outcome [5] | outcome [6] | outcome [7] | outcome [8]

NC(=O)C1CCN(Cc2cccc(-c3cccc(-c4nc5ccc(F)cc5[nH]4)c3)c2)CC1
active: growth inhibition [4] 100%
inactive: growth inhibition [1] 7% | inhibition [2] 15% | inhibition [3] 3% | outcome [5] | outcome [6] | outcome [7] | outcome [8]

CCc1ccc(N2C(N)=NC(N)=NC2(C)C)cc1
inactive: growth inhibition [1] -1% | inhibition [3] -2% | outcome [5] | outcome [6] | outcome [7] | outcome [8]
active: inhibition [2] 51% | growth inhibition [4] 94%
